Source: PubChem BioAssay (NCATS)
Values without a mark were called inactive. The call rests on the fitted dose curve; in most records, active means well fitted curve in the direction sought with a large enough effect; inconclusive means small, poorly fitted or top-dose-only effect, or another doubt; inactive means no such curve, though single readings can be large or run the other way.

test: qHTS for compounds that reverse cellular toxicity of Amyloid beta (A-beta) peptide in yeast: LOPAC Validation Assay (AID 720559); details: yeast expressing A-beta; series mostly up to 46.1 µM; growth rescue, positive = activation: at the top concentration
Excerpt: The A-beta peptide is produced by the processing of the amyloid precursor protein (APP) by two proteases, beta and gamma secretases. […] A-beta42 is regarded as the most amyloidogenic form due to its hydrophobicity; however, precisely how A-beta42 induces neurotoxicity is unclear. To understand further this biology and its potential therapeutic implications for human neurodegenerative disease, a quantitative high-throughput screen for compounds that reverse the cellular toxicity of the A-beta peptide was developed.
A yeast based screen was used because it recapitulates the salient feature of protein mis-folding disorder accurately. This cell-based phenotypic screen provides a significant, unbiased advantage by letting the compounds and models inform us which proteins or pathways are most relevant. The ideal chemical candidates would therefore have activity in both our primary yeast and secondary neuronal toxicity assays, as well as in mouse models. They will be valuable tools for dissecting diverse protein homeostasis pathologies and could potentially become the focus for future pre-clinical development. For this […] assay, inhibition of A-beta rescues the toxic effect in the yeast cell, resulting in increase of signals.
NIH Chemical Genomics Center [NCGC]
NIH Molecular Libraries Probe Centers Network [MLPCN]
Assay Submitter (PI): Susan Lindquist, Whitehead Institute, Massachusetts Institute of Technology
[1] Vassar R,et al (1999). Beta-secretase cleavage of Alzheimer's amyloid precursor protein by the transmembrane aspartic protease BACE. Science. 286: 735-741.
[2] Yan R, et al (1999). Membrane-anchored aspartyl protease with Alzheimer's disease beta-secretase activity. Nature.
Two and a half microliter / well of yeast growth medium were dispensed in a 1536 assay plate. Compounds were pinned using the Kalypsys robotic system followed by addition of 2.5 uL / well yeast solution. The assay plates were incubated at 30 C. After 48 hr, the absorbance signal at 600 nm was obtained using the PerkinElmer ViewLux plate reader to assess yeast growth. The data was normalized to the positive control of an equimolar mixture of ferric chloride (FeCl3) and clioquinol and to the negative control DMSO.

Point of comparison: `COc1ccc2c(c1)/C(=C/c1cnc[nH]1)C(=O)N2`, “growth rescue, positive = activation” value 7.18%. Against it:
- Cc1o[nH]c(=O)c1CC(N)C(=O)O (stereo not given) — lower, -3.67%
- c1ccc2cc(CC3=NCCN3)ccc2c1 — lower, -3.61%
- CC1(C(=O)O)C2CCC(O2)C1(C)C(=O)O (stereo not given) — lower, -52%
- CC(Cc1ccc(OCC(=O)O)cc1)NCC(O)c1cccc(Cl)c1 (stereo not given) — higher, 8.71%
- CP(=O)(O)C1=CCNCC1 — lower, -0.735%
- O=C(O)c1cc[c]([Hg][Cl])cc1 — lower, -61.2%
- CC(N)Cc1c[nH]c2ccc(OCc3cccs3)cc12 (stereo not given) — lower, -3.48%
- N#C/C(=C/c1ccc(O)c(O)c1)C(N)=S — lower, 4.94%
- COc1ccc(OC)c(C(O)C(C)N)c1 (stereo not given) — lower, -5.82%
- CCCCCCCCCCCCCC(=O)O[C@@H]1[C@@H](C)[C@@]2(O)[C@@H](C=C(CO)C[C@@]3(O)C(=O)C(C)=C[C@@H]23)C2C(C)(C)[C@@]21OC(C)=O (stereo not given in full) — higher, 7.57%
- N[C@@H](Cn1ccc(=O)[nH]c1=O)C(=O)O — lower, -3.48%
- N#CCCN — lower, 0.532%
- COc1cc(CC(C)N)c(OC)cc1I (stereo not given) — lower, 2.93%
- CCS(=O)(=O)Nc1cccc(C(=C2CCCCC2)c2cnc[nH]2)c1 — lower, -2.52%
- CCCN(CCC)CCc1c[nH]c2ccc(C(N)=O)cc12 — lower, -0.44%
- COc1ccc2[nH]cc(CCN)c2c1 — lower, -2.25%
- C[N+](C)(C)CC#CCN1CCCC1=O — lower, -4.8%
- NC(=O)c1ccc(OCC(O)CN2CC=C(c3ccc(F)cc3)CC2)cc1 (stereo not given) — lower, -6.23%
- CCN(CCCl)Cc1ccccc1Br — lower, 4.72%
- O=S1(=O)N(CCN2CC=C(c3c[nH]c4cc(F)ccc34)CC2)c2cccc3c2N1CCC3 — lower, -13.4%
- C[C@H](Cc1ccc2c(c1)OC(C(=O)O)(C(=O)O)O2)NC[C@H](O)c1cccc(Cl)c1 — lower, -0.755%
- C=CCN1CCC23c4c5ccc(O)c4O[C@H]2C(=O)CC[C@@]3(O)C1C5 (stereo not given in full) — lower, -1.05%
- OC1CCCCC1N1CCC(c2ccccc2)CC1 (stereo not given) — lower, -6.13%
- CCOC(=O)c1ncn2c1[C@@H]1CCCN1C(=O)c1cc(OC)ccc1-2 — lower, -16.4%
- NC(N)=Nc1ccc2[nH]c3c(c2c1)C[C@@]1(O)[C@H]2Cc4ccc(O)c5c4[C@@]1(CCN2CC1CC1)[C@H]3O5 — lower, -62.1%
- C[C@@H]1O[C@@H](O[C@H]2C[C@@H](O)[C@]3(CO)[C@@H]4C(CC[C@]3(O)C2)[C@@]2(O)CC[C@H]([C@@H]3COC(=O)C3)[C@@]2(C)C[C@H]4O)[C@H](O)[C@H](O)[C@H]1O (stereo not given in full) — lower, -2.33%
- NCCCP(=O)(O)O — lower, -0.253%
- CN(N=O)c1cc(O)ccc1O — lower, -41%
- CC(C)(O)[C@@H]1C2OC(=O)[C@@H]1[C@]1(O)C[C@H]3O[C@]34C(=O)O[C@H]2[C@]14C (tested in a mixture with another compound) — lower, -0.451%
- CCCN(CCC)[C@H]1CCc2c(F)ccc(O)c2C1 — higher, 15.2%
- NCC(O)c1cc(O)c(O)cc1F (stereo not given) — lower, -1.36%
- NC(Cc1ccc(N(CCCl)CCCl)cc1)C(=O)O (stereo not given) — lower, -7.73%
- CCCN1CCc2cccc3c2[C@H]1Cc1ccc(O)c(O)c1-3 — lower, -2.5%
- C[N+](C)(C)CCOC(=O)CBr — higher, 7.51%
- CCCN1CCc2cc(O)cc3c2[C@H]1Cc1ccc(O)c(O)c1-3 — lower, -2.66%
- CC(N)[C@H](O)c1ccc(O)c(O)c1 (stereo not given in full) — lower, -13.2%
- O=[N+]([O-])c1ccc2nc(N3CCNCC3)ccc2c1 — lower, -12.6%
- CN1C2CCC1CC(OC(c1ccccc1)c1ccccc1N)C2 (stereo not given) — lower, 6.84%
- O=c1c2ccccc2[se]n1-c1ccccc1 — lower, -61.8%
